Experimental data: the supplement of paper PMC8728848
About 410 targets per protein were measured; listed, in parts, are those with the strongest signals and a random draw of the rest.

What was measured:
Assay in all cases: glycan array binding signal (z-score within array); higher = stronger binding
Conditions in all cases: glycan notation: IUPAC condensed, linker removed
[1] = molecular target: Fuc(a1-2)Gal(b1-3)GalNAc(a1-3)[Fuc(a1-2)]Gal(b1-4)GlcNAc
How it was run: (§1)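 Glycan array data came from 3228 arrays in the Consortium for Functional Glycomics database, and only arrays with an available protein sequence were kept. Glycan names were put into IUPAC-condensed notation, and columns mapping to the same glycan were averaged. The binding signal is a within-array Z-score, averaged across arrays of one protein sequence run at different concentrations or buffers and across linkers. A negative Z-score can be read as non-binding.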

[2] = molecular target: Fuc(a1-2)Gal(b1-3)GlcNAc(b1-3)Gal(b1-4)Glc
How it was run: as §1

[3] = molecular target: Fuc(a1-2)Gal(b1-3)[Fuc(a1-4)]GlcNAc(b1-3)[Gal(b1-4)GlcNAc(b1-6)]Gal(b1-4)Glc
How it was run: as §1

[4] = molecular target: Fuc(a1-2)[Gal(a1-3)]Gal(b1-3)GlcNAc(b1-2)Man(a1-3)[Fuc(a1-2)[Gal(a1-3)]Gal(b1-3)GlcNAc(b1-2)Man(a1-6)]Man(b1-4)GlcNAc(b1-4)GlcNAc
How it was run: as §1

[5] = molecular target: Fuc(a1-2)[Gal(a1-3)]Gal(b1-3)GlcNAc(b1-2)Man(a1-3)[Fuc(a1-2)[Gal(a1-3)]Gal(b1-3)GlcNAc(b1-2)Man(a1-6)]Man(b1-4)GlcNAc(b1-4)[Fuc(a1-6)]GlcNAc
How it was run: as §1

[6] = molecular target: Fuc(a1-2)[Gal(a1-3)]Gal(b1-3)GlcNAc(b1-3)GalNAc
How it was run: as §1

[7] = molecular target: Fuc(a1-2)[Gal(a1-3)]Gal(b1-4)GlcNAc(b1-2)Man
How it was run: as §1

[8] = molecular target: Fuc(a1-2)[Gal(a1-3)]Gal(b1-4)GlcNAc(b1-2)Man(a1-3)[Fuc(a1-2)[Gal(a1-3)]Gal(b1-4)GlcNAc(b1-2)Man(a1-6)]Man(b1-4)GlcNAc(b1-4)GlcNAc
How it was run: as §1

[9] = molecular target: Fuc(a1-2)[Gal(a1-4)]Gal(b1-4)GlcNAc
How it was run: as §1

[10] = molecular target: Fuc(a1-2)[GalNAc(a1-3)]Gal(b1-3)GlcNAc(b1-2)Man(a1-3)[Fuc(a1-2)[GalNAc(a1-3)]Gal(b1-3)GlcNAc(b1-2)Man(a1-6)]Man(b1-4)GlcNAc(b1-4)GlcNAc
How it was run: as §1

[11] = molecular target: Fuc(a1-2)[GalNAc(a1-3)]Gal(b1-3)GlcNAc(b1-3)GalNAc
How it was run: as §1

[12] = molecular target: Fuc(a1-2)[GalNAc(a1-3)]Gal(b1-4)GlcNAc(b1-2)Man(a1-3)[Fuc(a1-2)[GalNAc(a1-3)]Gal(b1-4)GlcNAc(b1-2)Man(a1-6)]Man(b1-4)GlcNAc(b1-4)[Fuc(a1-6)]GlcNAc
How it was run: as §1

[13] = molecular target: Fuc(a1-2)[GalNAc(a1-3)]Gal(b1-4)GlcNAc(b1-3)GalNAc
How it was run: as §1

[14] = molecular target: Fuc(a1-2)[GalNAc(b1-3)]Gal
How it was run: as §1

[15] = molecular target: Fuc(a1-3)[Gal(b1-4)]GlcNAc(b1-4)Gal(b1-4)[Fuc(a1-3)]GlcNAc(b1-4)Gal(b1-4)[Fuc(a1-3)]GlcNAc
How it was run: as §1

[16] = molecular target: Fuc(a1-3)[GalNAc(b1-4)]GlcNAc
How it was run: as §1

[17] = molecular target: Gal(a1-3)Gal(b1-3)[Fuc(a1-4)]GlcNAc(b1-2)Man(a1-3)[Gal(a1-3)Gal(b1-3)[Fuc(a1-4)]GlcNAc(b1-2)Man(a1-6)]Man(b1-4)GlcNAc(b1-4)GlcNAc
How it was run: as §1

Gal(a1-3)Gal(b1-4)GlcNAc = molecular target: Gal(a1-3)Gal(b1-4)GlcNAc
How it was run: as §1

[18] = molecular target: Gal(a1-3)Gal(b1-4)GlcNAc(b1-6)GalNAc
How it was run: as §1

[19] = molecular target: Gal(b1-3)GlcNAc(b1-3)Gal(b1-4)GlcNAc(b1-2)Man(a1-3)[Gal(b1-3)GlcNAc(b1-3)Gal(b1-4)GlcNAc(b1-2)Man(a1-6)]Man(b1-4)GlcNAc(b1-4)GlcNAc
How it was run: as §1

[20] = molecular target: Gal(b1-3)[Fuc(a1-4)]GlcNAc(b1-3)Gal(b1-3)[Fuc(a1-4)]GlcNAc
How it was run: as §1

[21] = molecular target: Gal(b1-3)[Fuc(a1-4)]GlcNAc(b1-3)Gal(b1-4)GlcNAc
How it was run: as §1

Gal(b1-4)Glc = molecular target: Gal(b1-4)Glc
How it was run: as §1

[22] = molecular target: Gal(b1-4)GlcNAc(b1-3)Gal(b1-4)GlcNAc(b1-3)Gal(b1-4)GlcNAc
How it was run: as §1

[23] = molecular target: Gal(b1-4)GlcNAc(b1-3)Gal(b1-4)GlcNAc(b1-3)Gal(b1-4)GlcNAc(b1-3)Gal(b1-4)GlcNAc(b1-3)Gal(b1-4)GlcNAc(b1-2)Man(a1-3)[Gal(b1-4)GlcNAc(b1-3)Gal(b1-4)GlcNAc(b1-3)Gal(b1-4)GlcNAc(b1-3)Gal(b1-4)GlcNAc(b1-3)Gal(b1-4)GlcNAc(b1-2)Man(a1-6)]Man(b1-4)GlcNAc(b1-4)[Fuc(a1-6)]GlcNAc
How it was run: as §1

[24] = molecular target: Gal(b1-4)GlcNAc(b1-3)Gal(b1-4)GlcNAc(b1-3)GalNAc
How it was run: as §1

[25] = molecular target: Gal(b1-4)GlcNAc(b1-3)Gal(b1-4)GlcNAc(b1-3)[Gal(b1-4)GlcNAc(b1-3)Gal(b1-4)GlcNAc(b1-6)]GalNAc
How it was run: as §1

Gal3S(b1-4)GlcNAc6S = molecular target: Gal3S(b1-4)GlcNAc6S
How it was run: as §1

Question: What does the source list for KISKRILTGKK [NK11 (Sus scrofa)]?
Answer: glycan array binding signal (z-score) [1]: -0.539; glycan array binding signal (z-score) [2]: 0.203; glycan array binding signal (z-score) [3]: -0.767; glycan array binding signal (z-score) [4]: -0.23; glycan array binding signal (z-score) [5]: -0.614; glycan array binding signal (z-score) [6]: 0.052; glycan array binding signal (z-score) [7]: -0.085; glycan array binding signal (z-score) [8]: 0.702; glycan array binding signal (z-score) [9]: 0.014; glycan array binding signal (z-score) [10]: -0.032; glycan array binding signal (z-score) [11]: 0.052; glycan array binding signal (z-score) [12]: 0.421; glycan array binding signal (z-score) [13]: -1.25; glycan array binding signal (z-score) [14]: -0.608; glycan array binding signal (z-score) [15]: -0.886; glycan array binding signal (z-score) [16]: -0.401; glycan array binding signal (z-score) [17]: -0.06; glycan array binding signal (z-score) (Gal(a1-3)Gal(b1-4)GlcNAc): -0.302; glycan array binding signal (z-score) [18]: -0.147; glycan array binding signal (z-score) [19]: -0.818; glycan array binding signal (z-score) [20]: -0.425; glycan array binding signal (z-score) [21]: 3.41; glycan array binding signal (z-score) (Gal(b1-4)Glc): -0.144; glycan array binding signal (z-score) [22]: -0.612; glycan array binding signal (z-score) [23]: -0.483; glycan array binding signal (z-score) [24]: 2.91; glycan array binding signal (z-score) [25]: 3.55; glycan array binding signal (z-score) (Gal3S(b1-4)GlcNAc6S): 3.4
